High-throughput results: PubChem BioAssay, National Center for Advancing Translational Sciences (NCATS)
Compounds with a hit are over-represented: about 3.4% of the library has one in this group of screens.
Sm TGR block: blocks Schistosoma mansoni thioredoxin glutathione reductase; AID 485364; Potency, µM (top dose mostly 114 µM), usual class: inhibitors; Q962Y6; actives 3% (n = 360,000); purified TGR, DTNB reduction, TNB absorbance 405 nm; further: nearly all actives have a fitted effect of over 60% in size
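Kinetic colorimetric format: TGR-catalysed, NADPH-driven DTNB reduction monitored via TNB absorbance. Enzyme dispensed at 20 nM; compound exposure 15 min at room temperature before reaction start.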
AmpC no deterg: blocks E. coli AmpC beta-lactamase in detergent-free assay; AmpC nitrocefin hydrolysis, absorbance 480 nm, 0.0001% Triton; Potency, µM (highest dose often 57.1 µM), actives largely listed as inhibitors; actives 0.52% (n = 330,000); further: nearly all actives have a fitted effect of over 20% in size
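20 mM phosphate pH 7.0 + 0.01% (detergent screen) or 0.0001% Triton X-100; 5.3 nM AmpC reagent; cpd preinc 15 min RT; nitrocefin (800 uM stock) to start; A480 q20 s × 4 min; Activity was normalised to no-enzyme and no-compound control wells.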
RE007 growth inh: less growth of the S. pombe RE007 Vpr strain. S. pombe RE007 Vpr strain, BacTiter-Glo ATP luminescence, 24 h. Potency, µM (highest dose often 92.2 µM), hits mostly inhibitors. actives 0.21% (n = 360,000). AID 651644; active means well fitted falling curve with a large enough effect; inconclusive means small, poorly fitted or top-dose-only effect; inactive means no such curve, though single readings can be large or run the other way; further: nearly all actives have a fitted effect of over 50% in size
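Fission yeast RE007 carrying one integrated HIV-1 vpr copy, seeded at OD 0.01 in PMG+AL medium with 23 nL pinned compound. Grown 24 h at 30 degrees; viability read by BacTiter-Glo luminescence after 5 min.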
Giardia FBPA inh: Giardia lamblia aldolase inhibition. A8B2U2. purified Giardia FBPA. Potency, µM (titrated, usually from 59.6 µM), actives largely listed as inhibitors. actives 0.71% (n = 290,000); further: nearly all actives have a fitted effect of over 55% in size
Target sequence (A8B2U2 whole entry, looked up): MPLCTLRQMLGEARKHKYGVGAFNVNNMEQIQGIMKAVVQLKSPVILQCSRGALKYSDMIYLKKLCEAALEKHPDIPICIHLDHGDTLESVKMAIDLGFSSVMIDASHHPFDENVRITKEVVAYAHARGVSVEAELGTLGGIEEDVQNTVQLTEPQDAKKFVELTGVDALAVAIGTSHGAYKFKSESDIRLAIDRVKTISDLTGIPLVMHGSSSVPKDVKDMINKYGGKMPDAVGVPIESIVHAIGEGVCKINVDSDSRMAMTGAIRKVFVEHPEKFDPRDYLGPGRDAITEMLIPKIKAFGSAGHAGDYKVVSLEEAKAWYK
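40 nM FBPA preincubated 10 min at RT with compound (up to 57.5 uM final), then substrate plus GAPDH/TPI/NAD/arsenate coupling and diaphorase/resazurin added. Fluorescence read after 20 min at RT, 525/598 nm.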
AmpC detergent: inhibitors of E. coli AmpC beta-lactamase with detergent; actives 0.041% (n = 370,000); Potency, µM (doses to about 114 µM), usual class: inhibitors; P00811; AmpC hydrolysis of nitrocefin, absorbance 480 nm, 0.01% Triton; further: nearly all actives have a fitted effect of over 25% in size
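20 mM phosphate pH 7.0 + 0.01% (detergent screen) or 0.0001% Triton X-100; 5.3 nM AmpC reagent; cpd preinc 15 min RT; nitrocefin (800 uM stock) to start; A480 q20 s × 4 min; Activity was normalised to no-enzyme and no-compound control wells.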
Of the large screens only hits and unclear results are named; the others gave an inactive call. Unless noted, the call rests on the fitted dose curve; in most records, active means well fitted curve in the direction sought with a large enough effect; inconclusive means small, poorly fitted or top-dose-only effect, or another doubt; inactive means no such curve, though single readings can be large; an effect the other way counts as inactive or inconclusive.

NC(=O)c1cnn(-c2cccc(Cl)c2)c1N	none
CN(CC1CCOCC1)C(=O)CC1C(=O)NCCN1Cc1cccc(Oc2ccccc2)c1 (centres undefined)	Sm TGR block 40µM
CCOc1cccc(C(=O)NC(=S)Nc2cccnc2)c1	Sm TGR block 44.7µM, Giardia FBPA inh inconclusive, AmpC detergent inconclusive
CC1=CC(=O)C(C(C)C)=CC1=NC(=O)c1ccc(C)cc1	Sm TGR block 3.2µM
COc1ccc(OC)c(NC(=O)Cn2c(CCC(=O)O)ccc2-c2ccc(C)cc2)c1	none
COCc1ccc([C@@H]2C[C@H]3CN(Cc4cccc(Cl)c4)C(=O)[C@]34CCCN24)o1	none
Cc1nc2c(oc3ccccc32)c(=O)o1	Sm TGR block 11.2µM
COc1ccc(-c2ccc(CCC(=O)O)n2-c2ccccc2C(F)(F)F)cc1	Sm TGR block inconclusive (no result: AmpC no deterg, RE007 growth inh, Giardia FBPA inh)
O=C(COC(=O)c1cc([N+](=O)[O-])ccc1NCCO)Nc1cccc(S(=O)(=O)N2CCCC2)c1	AmpC no deterg 32µM, AmpC detergent inconclusive (no result: Giardia FBPA inh)
CSc1ccccc1NC(=O)CN(C)Cc1ccc(Br)cc1	AmpC detergent inconclusive
Cc1cc(NC(=O)CSCc2ccc([N+](=O)[O-])cc2)no1	none
N#CCSc1nccc(-c2cc(Cl)sc2Cl)n1	AmpC detergent inconclusive
Cc1ccccc1NC(=O)C1Cc2ccccc2CN1C(=O)c1ccco1 (centres undefined)	Sm TGR block 11µM
CCOC(=O)N1CCN(CC(=O)c2ccc3c(c2)CCN3C(C)=O)CC1	Sm TGR block 20µM
O=C(O)c1cccc(NC(=O)c2ccccc2)c1	none (no result: Sm TGR block, AmpC no deterg, Giardia FBPA inh, AmpC detergent)
C[C@H](CO)N1C[C@H](C)[C@@H](CN(C)S(=O)(=O)c2cccs2)Oc2c(NC(=O)C3CCCCC3)cccc2C1=O	none (no result: Sm TGR block, Giardia FBPA inh, AmpC detergent)
Nc1ccc2c(c1)C(=O)C(=O)c1ccccc1-2	RE007 growth inh 25µM, Giardia FBPA inh inconclusive
COCCn1c(C)cc(O)c(C(c2ccccc2)N2CCN(c3ccccc3F)CC2)c1=O (centres undefined)	Sm TGR block 7.08µM (no result: AmpC no deterg, RE007 growth inh, Giardia FBPA inh)
CN(Cc1ccccn1)C(=O)CC1C(=O)NCCN1Cc1ccc(F)cc1Cl (centres undefined)	Sm TGR block 45µM (no result: Giardia FBPA inh)
NC(=O)c1c(NC(=O)COC(=O)c2ccc(O)c(Cl)c2)sc2c1CCCC2	AmpC no deterg 16µM (no result: Sm TGR block, Giardia FBPA inh, AmpC detergent)
CCN(CC)C(=O)CSc1nc2ccccc2c(=O)n1-c1ccccc1OC	AmpC no deterg inconclusive
C=CCn1c(SCC(=O)NCCCC(=O)OCC)nc2scc(-c3ccco3)c2c1=O	none
O=C(Nc1cccc(C(=O)Nc2cccc(Br)c2)c1)c1ccccc1	AmpC no deterg 14.1µM, AmpC detergent inconclusive
Cc1nc(CNS(=O)(=O)c2cccs2)cs1	none
Cc1nnc(SCC(=O)NCc2ccccc2)[nH]c1=O	none
CCN(CC)S(=O)(=O)c1cccc(NC(=O)CNc2cccc(S(=O)(=O)N3CCCC3)c2)c1	AmpC no deterg 28µM
O=C1c2ccccc2-c2c1cccc2C(=O)N1CCN(C(=O)c2ccco2)CC1	Sm TGR block 20µM, AmpC detergent inconclusive
COc1ccc2cc(CCNC(=O)CCc3ccccc3)c(=O)[nH]c2c1	none (no result: Giardia FBPA inh)
COc1ccc(NC(=O)c2oc3ccccc3c2NC(=O)c2cc(=O)c3c(C)cc(C)cc3o2)cc1	none (no result: AmpC no deterg, RE007 growth inh, Giardia FBPA inh)
CCc1ccc(N(CC)C(=O)c2sc3nc4n(c(=O)c3c2C)CCCC4)cc1	Sm TGR block 10µM (no result: AmpC no deterg, RE007 growth inh, Giardia FBPA inh)
COc1cc(C(=O)NCC(=O)NCCN2C(=O)S/C(=C\c3ccc4c(c3)OCO4)C2=O)cc(OC)c1OC	AmpC detergent inconclusive (no result: Giardia FBPA inh)
COC(=O)C1C(=O)c2c([nH]c(C(=O)OCC3CCCO3)c2C)CC1C (centres undefined)	AmpC no deterg 10µM, AmpC detergent inconclusive
Cc1ccc2sc(N3CCN(C(=O)CCS(=O)(=O)c4ccc(Cl)cc4)CC3)nc2c1C	none (no result: AmpC no deterg, RE007 growth inh, Giardia FBPA inh)
